Measurements published in PubChem BioAssay (NCATS).
Inconclusive results are not listed. Activity calls are given as the source filed them. Calls follow the shape of the dose curve; as a rule, active = well fitted inhibition curve with a large enough effect; inconclusive = small, poorly fitted or top-dose-only effect; inactive = flat fitted curve, though single readings scatter.

Tested on: MKL-1
Assay: qHTS assay to identify novel small-molecules to repurpose for Merkel cell carcinoma treatment (AID 1296009); also: nearly all actives have a fitted effect of over 60% in size
Settings: MCC and control cell lines, CellTiter-Glo viability, 72 h; series mostly up to 46 µM; activity change, negative = cytotoxicity: at the top concentration
Outline: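 After compound transfer in DMSO, plates were kept 72 hr at 37 degree celsius. Luminescent ATP signal from CellTiter-Glo served as viability measure, normalized against DMSO and no-cell controls.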
% is scaled to controls: 0 for no effect and ±100 for the full control effect; potency is read from the fitted curve at half-maximal effect.

| SMILES | activity change, negative = cytotoxicity | Potency |
| --- | --- | --- |
| Nc1ncnc2c1c(-c1cccc(OCc3ccccc3)c1)cn2C1CC(CN2CCC2)C1 (stereo not drawn) | 2.81% (inactive) |  |
| CC(C)C[C@@H](C(=O)N[C@H](C(=O)OC1CCCC1)c1ccccc1)[C@H](O)C(=O)NO | -9.66% (inactive) |  |
| O=C1Nc2ccc(I)cc2C1=Cc1cc(Br)c(O)c(Br)c1 | -4.7% (inactive) |  |
| C=CCc1cccc(C=NNC(=O)CN2CCN(Cc3ccccc3)CC2)c1O |  | 9.35 µM (active) |
| CN1C(=O)C(Cc2c[nH]c3ccccc23)NC1=S (stereo not drawn) | -6.6% (inactive) |  |
| Cc1ccc(C(=O)N(CCCN)[C@@H](c2oc3cc(Cl)ccc3c(=O)c2Cc2ccccc2)C(C)C)cc1 | -89.9% (inactive) |  |
| Cc1cccc2c1CC[C@H](CN1CCC(c3c(Cl)cccc3Cl)CC1)C[C@@H]2O | -3.48% (inactive) |  |
| COC1CCC(C(=O)c2ccc3nc4c(cc3c2)CCCO4)CC1 (stereo not drawn) | -3.88% (inactive) |  |
| Cc1ccc2c(c1)c1c(n2CCc2ccc(C)nc2)CCN(C)C1 | 3.45% (inactive) |  |
| Cc1c(C(=O)Nc2ccc(N3C[C@@H](C)O[C@@H](C)C3)nc2)cccc1-c1ccc(OC(F)(F)F)cc1 | 5.61% (inactive) |  |
| O=C(O)c1ccc(O)c2ncc(N3CCOCC3)cc12 |  | 16.6 µM (active) |
| CSc1cccc(Nc2ncc3cc(-c4c(Cl)cccc4Cl)c(=O)n(C)c3n2)c1 | -8.32% (inactive) |  |
| CN(C)CCN(Cc1ccc(Cl)cc1)c1ccccn1 | -8.52% (inactive) |  |
| CC(C)C[C@H](NC(=O)c1cc2ccccc2s1)C(=O)N1CCN(C(=O)[C@H](CO)NS(=O)(=O)c2ccc(Cl)cc2Cl)CC1 | -3.88% (inactive) |  |
| CC1=C[C@@H]2[C@@H]([C@@H](O)C[C@@]3(C)[C@H]2C[C@@H](C)[C@]3(O)C(=O)CO)[C@@]2(C)Cc3cnn(-c4ccccc4)c3C=C12 | -4.24% (inactive) |  |
| Cc1cnc(Nc2cccc(CN3CCOCC3)c2)nc1Nc1cccc(S(=O)(=O)NC(C)(C)C)c1 | -15.3% (inactive) |  |
| O=C(O)Cc1cccc(OCCCN(Cc2cccc(C(F)(F)F)c2Cl)CC(c2ccccc2)c2ccccc2)c1 | 1.36% (inactive) |  |
| CC(C)N(CCCNC(=O)Nc1ccc(C(C)(C)C)cc1)C[C@H]1O[C@@H](n2cc(Br)c3c(N)ncnc32)[C@H](O)[C@H]1O | -22.9% (inactive) |  |
| COc1ccc(-c2cc3nccn3c(Nc3ncccc3C(N)=O)n2)cc1OC | 11.4% (inactive) |  |

| SMILES | activity change, negative = cytotoxicity | Potency |
| --- | --- | --- |
| O=C(CO)N1CCC(c2[nH]nc(-c3ccc(Cl)cc3)c2-c2ccncn2)CC1 | -2.06% (inactive) |  |
| CN[C@@H]1CN(c2ccc3c(=O)c(C(=O)O)cn(-c4nccs4)c3n2)C[C@@H]1OC |  | 1.82 µM (active) |
| CN(C)CC[C@H](CSc1ccccc1)Nc1ccc(S(=O)(=O)NC(=O)c2ccc(N3CCN(Cc4ccccc4-c4ccc(Cl)cc4)CC3)cc2)cc1[N+](=O)[O-] |  | 1.18 µM (active) |
| C[C@@H](O[C@H]1OCCN(Cc2n[nH]c(=O)[nH]2)[C@@H]1c1ccc(F)cc1)c1cc(C(F)(F)F)cc(C(F)(F)F)c1 | -15.1% (inactive) |  |
| CC1=C(C(=O)Nc2cc3cn[nH]c3cc2F)C(c2ccc(C(F)(F)F)cc2)CC(=O)N1 (stereo not drawn) | -24.9% (inactive) |  |
| C#CCN(C)CC1=Cc2ccccc2Oc2ccccc21 | -15% (inactive) |  |
| Cc1ccc(NC(=O)c2cccc(N(C)C)c2)cc1NC(=O)c1ccc(O)cc1 |  | 8.33 µM (active) |
| CC(C)(C)c1nc(-c2cccc(NS(=O)(=O)c3c(F)cccc3F)c2F)c(-c2ccnc(N)n2)s1 | -7.26% (inactive) |  |
| COc1nccc(-c2c(-c3ccc(F)cc3)ncn2C2CCC(O)CC2)n1 (stereo not drawn) | -0.414% (inactive) |  |
| Nc1ccc(-c2ccc3ncc4ccc(=O)n(-c5cccc(C(F)(F)F)c5)c4c3c2)cn1 |  | 0.148 µM (active) |
| CC(C)(O)CC(=O)NCCn1ccc2ncnc(Nc3ccc(Oc4cccc(C(F)(F)F)c4)c(Cl)c3)c21 | 7.49% (inactive) |  |
| Nc1ccn([C@@H]2O[C@H](CO)[C@@H](O)[C@H]2O)c(=O)n1 |  | 9.35 µM (active) |
| CCCCc1ccc(NS(=O)(=O)c2ccc(C)c(C(=O)N3CCN(c4cccc(C)c4C)CC3)c2)cc1 | -1.08% (inactive) |  |
| O=S(=O)(NCCNCC=Cc1ccc(Br)cc1)c1cccc2cnccc12 |  | 20.9 µM (active) |
| CNC(=O)c1cc(COc2nnc(Nc3ccc(Cl)cc3)c3ccoc23)ccn1 | -0.248% (inactive) |  |
| O=c1[nH]c(=O)n([C@H]2C[C@@H](O)[C@@H](CO)O2)cc1I | -4.67% (inactive) |  |
| CN1c2ccccc2C(=O)N2CCc3c([nH]c4ccccc34)C21 (stereo not drawn) | 0.367% (inactive) |  |
| CNC(=O)[C@H](CC1=CN=C2C=CCC=C12)NC(=O)[C@@H](CC(=O)NO)CC(C)C |  | 0.296 µM (active) |
| COc1ccc(-c2ccc3ncc4c(c3c2)n(-c2ccc(N3CCNCC3)c(C(F)(F)F)c2)c(=O)n4C)cn1 |  | 0.0296 µM (active) |
